From PubChem BioAssay (NCI)
This is part of a sample that, as a whole, favours compounds with a hit. Of some 79,000 tested, about 15% had one in any assay. Activity calls are given as the source filed them. Cut-off read from the data, not from the text of the source: active = growth inhibition above about 70%; inactive = the rest.

Experiment: NCI Yeast Anticancer Drug Screen. Data for the wt2 strain (AID 169);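 note: 0% = growth of vehicle-treated yeast cultures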
Settings: S. cerevisiae wt2 strain growth inhibition, active compounds read high
Description: Growth inhibition of yeast strains with defined genetic alterations is measured as a screen for potential anti-cancer activity. Selected strains with alterations in DNA damage repair or cell cycle control were exposed to compounds and growth inhibition was measured relative to vehicle treated controls. The strain used in this assay is wt2

Measured: growth inhibition

C[C@@](O)(/C=C/[C@H]1CC=CC(=O)O1)[C@@H](C[C@@H](O)\C=C/C=C\C=C\CO)OP(=O)(O)O
active: at 100.0 µM 88%
inactive: at 1.2 µM 4% | at 3.7 µM 19% | at 11.0 µM 20% | at 33.0 µM 39%

Cc1c2ccnc(C(=O)NCCN(C)C)c2cc2c3cc(O)ccc3n(C)c12
inactive: at 1.2 µM 1% | at 3.7 µM 2% | at 11.0 µM 7% | at 33.0 µM 20% | at 100.0 µM 30%

Cc1nc2c(Br)cc(Br)cc2c(=O)n1-c1ccccc1NC1OCC(O)C(O)C1O (stereo not given)
inactive: at 1.2 µM 2% | at 3.7 µM 4% | at 11.0 µM 10% | at 33.0 µM 43%
active: at 100.0 µM 96%

CC(=O)Nc1ccc(/C=C/[N+](=O)[O-])cc1
active: at 100.0 µM 91%
inactive: at 1.2 µM -4% | at 3.7 µM -3% | at 11.0 µM -4% | at 33.0 µM 11%

Nc1ccn(C2OC(COP(=O)(O)O)C(O)C2O)c(=O)n1 (stereo not given)
inactive: at 1.2 µM -1% | at 3.7 µM -1% | at 11.0 µM -1% | at 33.0 µM 1% | at 100.0 µM 12%

Cc1ccc(NC(=O)/C(CC2N=c3c(ccc4c(O)c5ccccc5c(O)c34)=NC2O)=N/NC(C)(C)C)cc1 (stereo not given)
inactive: at 1.2 µM 0% | at 3.7 µM 1% | at 11.0 µM 4% | at 33.0 µM 5% | at 100.0 µM 7%

CN(C)c1ccc(N=Nc2ccncc2)cc1
inactive: at 1.2 µM 3% | at 3.7 µM 7% | at 11.0 µM 22% | at 33.0 µM 23% | at 100.0 µM 20%

Cc1cc(N(CCOS(C)(=O)=O)CCOS(C)(=O)=O)ccc1C=Nc1ccc(-c2csc(-c3ccccc3)n2)c(Cl)c1
inactive: at 1.2 µM -4% | at 3.7 µM 4%
active: at 11.0 µM 72% | at 33.0 µM 97% | at 100.0 µM 92%
